High-throughput results deposited in PubChem by Broad Institute.
PfHsp40 rescue = rescue of yeast from PfHsp40 toxicity, primary screen, S. cerevisiae, ATP luminescence. S. cerevisiae expressing PfHsp40, growth rescue. growth rescue, % at 12.5 µM. 340,000 compounds, 0.68% hits. AID 504582, 2011; in the data active = growth rescue above about 28%, passing the limit was not always enough; inconclusive = no clear call, values can overlap the other calls;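 also: yeast W303a lacking pdr1 and pdr3 grown in galactose medium; growth measured after three days at 30 °C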
Mtb BioA inh = M. tuberculosis BioA enzyme inhibitors, primary screen, biochemical, plate reader, single point, HTS. 7,8-diaminopelargonic acid synthase BioA (Mycobacterium tuberculosis). purified M. tuberculosis BioA enzyme. inhibition, % at 9.99 µM. 360,000 compounds, 0.096% hits. AID 602481, 2012; in the data active = inhibition above about 40%; inconclusive = no clear call, values can overlap the other calls
FadD28 FP inh = inhibitors of FadD28 bisubstrate probe binding, primary screen, biochemical, fluorescence polarization, single point; inhibition, % at 12.5 µM; 360,000 compounds, 0.22% hits; AID 588549, 2011; in the data active = inhibition above about 8.5%, passing the limit was not always enough; inconclusive = no clear call, values can overlap the other calls
Yp Topo-I inh = Yersinia pestis topoisomerase I inhibitors, primary screen, biochemical, cleavage product accumulation, plate reader, single point | DNA topoisomerase I (Yersinia pestis CO92) | Y. pestis Topo-I cleavage product accumulation | activity, % at 10 µM | 360,000 compounds, 0.064% hits | AID 504884, 2011; in the data active = activity above about 50%, passing the limit was not always enough; inconclusive = no clear call, values can overlap the other calls
PrP 5UTR inh = inhibition of PrP 5' UTR reporter expression. 340,000 compounds, 0.35% hits. AID 488862, 2010. inhibition, % (no concentration beside the values). cell-based PrP 5' UTR mRNA reporter, plate reader; in the data active = inhibition above about 52%; also: 0 = median of the neutral control wells
PrP UTR cherry = prion 5' UTR mRNA inhibition, cherry-pick retest | 1,100 compounds, 48% hits | cell-based prion protein 5' UTR reporter, plate reader | inhibition, % at 2.5 µM | shares compounds with PrP 5UTR inh | AID 504592, 2011; in the data active = inhibition above about 54%; inconclusive = no clear call, values can overlap the other calls
Active calls of the source: *; ? = inconclusive; nt = no result given. The list is not random: actives were taken first. Their share in the collection is about 1.1%.

SMILES | PfHsp40 rescue | Mtb BioA inh | FadD28 FP inh | Yp Topo-I inh | PrP 5UTR inh | PrP UTR cherry
COc1ccccc1-c1nnc2sc(-c3cc4ccccc4o3)nn12 | 0 | 0 | -5 | 22 | 54* | 64*
CCCNC(=O)N(C)C[C@@H]1Oc2cc(C#Cc3ccccn3)ccc2S(=O)(=O)N([C@@H](C)CO)C[C@H]1C | nt | 2 | nt | nt | nt | nt
O=C(Nc1ccc(N2CCOCC2)cc1)c1cnsn1 | 0 | 5 | 0 | -6 | 68* | 77*
COc1ccc2cc(C(N)=O)/c(=N\NC(=O)c3ccccc3)oc2c1 | 1 | 0 | 0 | 1 | 53* | 19
CC(=O)N1CC[C@H]2[C@@H]1c1cc(-c3cccc(F)c3)ccc1N(C)[C@H]2CO | nt | 25 | nt | nt | nt | nt
O=C(O)C(Cc1ccccc1)N1C(=O)/C(=C/C=C/c2ccco2)SC1=S (configuration not stated) | 1 | 2 | 39* | -10 | -26 | nt
C[C@H](CO)N1C[C@H](C)[C@H](CN(C)CC2CC2)OCCCC[C@H](C)Oc2ccc(NS(=O)(=O)c3ccc(F)cc3)cc2C1=O | nt | 0 | nt | nt | nt | nt
CCN(CC(O)Cn1c2ccccc2c2ccccc21)S(=O)(=O)c1ccc(C)cc1 (configuration not stated) | 10 | -1 | -2 | 18 | -15 | nt
CC1CCc2nc(NC(=O)c3ccco3)sc2C1 (configuration not stated) | 0 | -1 | -4 | 4 | 57* | 54*
CCc1nc2ccc(C(=O)NCCCn3ccnc3)cn2c1N(C)Cc1cc2ccccc2s1 | nt | 0 | 9.2* | 5 | nt | nt
Nc1ccc2nc(-c3ccc(Cl)cc3)[nH]c2c1 | 0 | -1 | -2 | -7 | -108 | nt
COc1ccc(-c2oc3ccccc3c2C#Cc2cncn2C)cc1 | 336* | -2 | 0 | 19 | -20 | nt
O=c1c(O)c(-c2ccccc2)oc2ccccc12 | 219* | -1 | -4 | 2 | -27 | nt
Cc1ccc(NC(=O)CN(C)C(=O)C2COc3ccccc3O2)cc1 (configuration not stated) | 0 | nt | -1 | -3 | 75* | -9
CC1CN(C(=O)[C@@H]2CCCN2S(=O)(=O)c2ccc(Cl)cc2)CC(C)O1 (some centres not stated) | 2 | nt | 0 | 4 | 85* | -12
COc1ccccc1NC(=S)N(Cc1ccccc1)Cc1cccs1 | 0 | 1 | -3 | 0 | 67* | -24
CC1=CC2OC3CC4OC(=O)C=CC=CC(C(C)O)OCC(O)C5(C)OC5C(=O)OCC2(CC1O)C4(C)C31CO1 (configuration not stated) | nt | nt | 0 | -1 | 94* | 93*
CO[C@H]1CN(C)C(=O)c2ccc(NC(=O)NC(C)C)cc2OC[C@@H](C)N(Cc2ccc(-c3ccccn3)cc2)C[C@@H]1C | nt | 0 | nt | nt | nt | nt
COc1ccc(-c2nc(-c3ccccn3)no2)cc1 | 1 | nt | -1 | 4 | 91* | 91*
CCc1ccc(-c2cc(C(=O)Nn3cnnc3)c3ccccc3n2)cc1 | -1 | nt | -9 | 2 | 70* | 61*
C[C@@H]1CN([C@H](C)CO)S(=O)(=O)c2ccc(C#Cc3cccc(F)c3)cc2O[C@@H]1CN(C)S(=O)(=O)c1cn(C)cn1 | nt | -3 | nt | nt | nt | nt
O=C(Nc1ccc(COc2ccccc2)cc1)Oc1ccccc1N1CCOCC1 | -2 | nt | -2 | 1 | 59* | 32
O=C(C[C@@H]1CC[C@@H]2[C@H](COC[C@H](O)CN2Cc2ccncc2)O1)NCc1ccncc1 | nt | 1 | nt | nt | nt | nt
CC(=O)O[C@H]1C[C@@H]2OC3C=C(C)CCC3(C)[C@@]1(C)[C@@]21CO1 (some centres not stated) | nt | nt | 1 | 12 | 72* | 59*
C[C@H](NC(=O)N(C)C[C@H]1OCc2ccccc2-c2c(n(C)c3ccccc23)C(=O)N([C@@H](C)CO)C[C@@H]1C)c1ccccc1 | nt | -1 | nt | nt | nt | nt
SMILES | PfHsp40 rescue | Mtb BioA inh | FadD28 FP inh | Yp Topo-I inh | PrP 5UTR inh | PrP UTR cherry
CO[C@H]1CN(C)C(=O)c2ccc(NC(=O)Nc3ccc(Cl)cc3)cc2OC[C@@H](C)N(C(=O)Nc2c(C)noc2C)C[C@H]1C | nt | 1 | nt | nt | nt | nt
COc1ccc(N/C=C/C(=O)c2cc(OC)c(OC)c(OC)c2)cc1 | 1 | 2 | -4 | -4 | 71* | 89*
COc1ccc(NC(=O)N(C)C[C@@H]2Oc3ccc(NS(=O)(=O)c4cn(C)cn4)cc3CC(=O)N([C@H](C)CO)C[C@H]2C)cc1 | nt | 0 | nt | nt | nt | nt
COc1ccc(NC(=O)Nc2ccc3c(c2)C(=O)N([C@@H](C)CO)C[C@@H](C)[C@@H](CN(C)C(=O)C2CCCCC2)OCCCC[C@H](C)O3)cc1 | nt | -2 | nt | nt | nt | nt
CC[C@@]1(C(=O)OC)N[C@H](CN(C)C(=O)Nc2ccc(F)cc2)[C@@H]2C(=O)N(Cc3ccccc3)C(=O)[C@@H]21 | 1 | 0 | 1 | -6 | 70* | -8
Oc1cccc(/C=N/N(Cc2ccccc2)c2ccccc2)c1 | 345* | nt | -1 | -23 | -16 | nt
CCCCCCCCCCCCCCCCCCNc1ccn(C2OC(COP(=O)(O)OCC3OC(n4cc(F)c(=O)[nH]c4=O)CC3O)C(O)C2O)c(=O)n1 (configuration not stated) | 42* | nt | 53* | 28 | 63* | 8
NC(=O)c1cn(C2OC(CO)C(O)C2O)c2ncnc(N)c12 (configuration not stated) | -2 | -1 | -2 | -1 | 88* | 97*
COc1ccc(-[n+]2c(C)cc(/C=C3\Sc4ccccc4N3C)cc2C)cc1 | ? | nt | 0 | -2 | 66* | ?
CC(C)c1ccc(OCC(=O)NNC(=O)c2cnccn2)cc1 | 1 | nt | -2 | -2 | 62* | 3
COC(C(=O)C(O)C(C)O)C1Cc2cc3cc(OC4CC(OC5CC(O)C(O)C(C)O5)C(O)C(C)O4)c(C)c(O)c3c(O)c2C(=O)C1OC1CC(OC2CC(OC3CC(O)C(OC)C(C)O3)C(O)C(C)O2)C(O)C(C)O1 (configuration not stated) | 2 | nt | 1 | 26 | 70* | 71*
COc1cc(OC)cc(-c2nc3ccccc3c(=O)n2OC(=O)c2ccc(Br)cc2)c1 | 0 | nt | -3 | 13 | 5 | nt
O=C(Cc1ccccn1)NCC[C@H]1CC[C@@H](NC(=O)Nc2ccc(Cl)cc2)[C@H](CO)O1 | nt | -3 | nt | nt | nt | nt
COc1ccc(-c2noc(CCCC(=O)O)n2)cc1 | 0 | -1 | 0 | 6 | 56* | 29
Cc1ccc(Nc2nc(-c3c(C)nc4ccccn34)cs2)cc1 | 0 | -1 | -3 | -8 | 59* | 83*
c1ccc(C(c2nnnn2Cc2ccco2)N2CCN(c3nc4ccccc4s3)CC2)cc1 (configuration not stated) | 2 | 1 | -4 | -1 | -8 | nt
Cc1ccc(S(=O)(=O)N(C)c2c(C)ccc(S(=O)(=O)NC(C)(C)C)c2C)cc1 | 0 | nt | -2 | 3 | 82* | -39
COc1ccc([N+](=O)[O-])cc1NC(=O)COC(=O)c1ccccc1C(=O)c1ccccc1 | -1 | 0 | -2 | -2 | 3 | nt
COc1ccccc1NC(=O)N1C[C@@H](C)[C@H](OC)CN(C)C(=O)c2ccc(NC(=O)c3cc(C)on3)cc2OC[C@H]1C | nt | 0 | nt | nt | nt | nt
